Compound activity deposited in PubChem by National Center for Advancing Translational Sciences (NCATS).
Compounds with a hit are over-represented: about 21% of the library has one in this group of screens.
NS1 inh – influenza NS1 inhibition | Potency, µM (doses to about 46.1 µM) | 0.4% of 270,000 active; calls by dose curve; further: actives are rising curves; nearly all actives have a fitted effect of over 50% in size
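Read-out: OD600 growth recovery of NS1-expressing budding yeast. Cells grown overnight at 30C in -URA glucose medium, washed, resuspended and diluted 1:100 in 2% galactose assay medium, pH 6.0. Same strain lacking NS1 served as positive control.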
Shiga toxin inh – blocks Shiga toxin action in Vero cells; Vero cells, Shiga toxin protein synthesis inhibition reporter; inhibition, % at 38.7 µM; 9.2% of 290,000 active; AID 2315; in the data active means inhibition mostly above about 28%, no sharp cut-off; inactive means mostly below about 43%
CHX counter – affects cycloheximide protein synthesis inhibition readout, counter-screen; cell reporter, cycloheximide protein synthesis inhibition counterscreen; max response, %; 12% of 300,000 active; AID 2314; in the data active means max response mostly above about 13%, no sharp cut-off; inactive means mostly below about 14%; further: read at 38.3 µM for the half of the compounds with a filed dose
Giardia FBPA inh – inhibitors of Giardia lamblia fructose-1,6-bisphosphate aldolase | purified Giardia FBPA | AID 2451 | Potency, µM (series often up to 59.6 µM), hits mostly inhibitors | 0.71% of 290,000 active; further: nearly all actives have a fitted effect of over 55% in size
Target sequence (A8B2U2 whole entry, looked up): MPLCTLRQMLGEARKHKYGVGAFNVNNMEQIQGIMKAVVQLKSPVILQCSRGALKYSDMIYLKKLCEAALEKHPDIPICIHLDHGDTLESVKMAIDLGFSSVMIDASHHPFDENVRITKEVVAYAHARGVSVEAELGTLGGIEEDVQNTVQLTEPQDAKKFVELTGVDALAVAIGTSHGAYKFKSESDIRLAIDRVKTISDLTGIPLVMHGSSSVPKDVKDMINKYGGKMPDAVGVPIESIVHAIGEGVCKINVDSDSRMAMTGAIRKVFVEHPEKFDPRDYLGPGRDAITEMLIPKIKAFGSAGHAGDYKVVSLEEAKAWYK
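Giardia FBPA (40 nM reagent) was preincubated 10 min at RT with compound (up to 57.5 uM final), then substrate plus GAPDH/TPI/NAD/arsenate coupling system with diaphorase/resazurin was added; resorufin fluorescence (525/598 nm) was read after 20 min.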
Pf growth 48h – inhibits P. falciparum growth in the first generation, 48 h. Potency, µM (top dose mostly 28.7 µM), hits mostly inhibitors. AID 504832. P. falciparum luciferase growth in erythrocytes, 48 h. 5.9% of 310,000 active
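First compound was added to culture medium, then infected red cells at 0.1% parasitemia and 2% hematocrit (final). After incubation at 37 C under 5% CO2, luciferase detection reagent was dispensed and light output recorded.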
Pf growth 96h – P. falciparum growth inhibition at 96 hour, primary screen for plastid delayed-death inhibitors; P. falciparum luciferase reporter growth, 96 h; Potency, µM (top dose mostly 28.7 µM), hits mostly inhibitors; 6.9% of 320,000 active; AID 504834
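Cell-based qHTS: luciferase-tagged P. falciparum in erythrocytes (2% hematocrit, 0.05% parasitemia final) incubated with compounds for 96 hours, 37 C, 5% CO2; luciferase detection reagent then added and luminescence measured.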
Large screens that a line does not name were inactive; ! = not active in a repeat. Unless noted, the call rests on the fitted dose curve; in most records, active means well fitted curve in the direction sought with a large enough effect; inconclusive means small, poorly fitted or top-dose-only effect, or another doubt; inactive means no such curve, though single readings can be large; an effect the other way counts as inactive or inconclusive.

COc1cccc([C@@H]2Oc3ccc(OC)cc3C[C@H]2OC(=O)Nc2cc(OC)c(OC)c(OC)c2)c1	none (no result: NS1 inh, Shiga toxin inh, CHX counter, Pf growth 48h, Pf growth 96h)
CCCc1nc(SCc2ccc(OCC)cc2)n[nH]1	none
CCOc1ccc(NC2c3ccccc3C(=O)N2c2ccc(Cl)cn2)cc1 (centres undefined)	Shiga toxin inh 68, CHX counter 11
CC(=O)SC1CC(=O)N(c2ccc(C(C)(C)C)cc2)C1=O (centres undefined)	none
COc1cccc(Cn2c(=O)c(-c3ccc(F)c(F)c3)nc3cncnc32)c1	none (no result: NS1 inh, Shiga toxin inh, CHX counter, Pf growth 48h, Pf growth 96h)
O=S(=O)(Cc1cc(NCc2ccccc2)nc(-c2ccccn2)n1)c1ccccc1	Pf growth 48h inconclusive, Pf growth 96h 8.3µM (no result: NS1 inh)
O=C(Nc1cccc(OC(=O)c2ccc(Br)o2)c1)c1ccccc1	none (no result: Giardia FBPA inh)
O=C(/C=C/c1ccccc1)OCc1cncs1	Shiga toxin inh 88.5, CHX counter 33.3
Cn1nc(C(=O)Nc2sc3c(c2C#N)CCCC3)ccc1=O	CHX counter 27 (no result: NS1 inh)
COc1cccc2c(=O)c3ccccc3oc12	Shiga toxin inh 67, CHX counter 55!
Cc1ccc(Nc2nc(NCc3ccco3)c3ccccc3n2)cc1	CHX counter 30 (no result: NS1 inh)
CC(=O)N1c2ccc(C)cc2C(c2ccccc2)CC1C (centres undefined)	Pf growth 48h 7.38µM, Pf growth 96h inconclusive
COc1cccc(-c2ocnc2C(=O)Nc2ccc(N3CCOCC3)cc2N2CCOCC2)c1	Pf growth 48h inconclusive, Pf growth 96h inconclusive
O=[N+]([O-])c1cccc(-c2cc(-c3cc(Br)ccc3O)[nH]n2)c1	Shiga toxin inh 86, CHX counter 24, Pf growth 48h 4.7µM, Pf growth 96h 8.3µM
Cc1ccc2c(c1)C1CN(C)CCC1N2C(=S)NC(=O)c1ccc(Cl)cc1Cl (centres undefined)	Pf growth 48h inconclusive, Pf growth 96h 5.86µM
Cc1ccc(-c2cc(C(=O)N/N=C/c3ccco3)n[nH]2)s1	CHX counter 23, Pf growth 48h 10µM
Cc1noc(C)c1COc1ccc(C(=O)NCCc2ccccn2)cc1	none (no result: NS1 inh)
CCCN(CCC)S(=O)(=O)c1cccc(C(=O)N=c2sccn2C)c1	Pf growth 48h inconclusive (no result: Giardia FBPA inh)
COC(=O)Nc1ccc(OCc2ccccc2)cc1	Shiga toxin inh 72.1, CHX counter 60.3
COc1ccc(C/C(=N\OC(C)=O)c2ccc(OC)cc2)cc1	CHX counter 18.3
O=C(CN(Cc1ccc(Br)cc1)S(=O)(=O)c1ccccc1)NCc1ccccn1	none (no result: Giardia FBPA inh)
Cn1nnnc1SCCNCc1ccccc1OCc1ccc(Cl)cc1	Pf growth 48h inconclusive, Pf growth 96h 12µM
O=C(c1cccs1)c1coc2ccc(O)c(CN(CCO)CCO)c12	Shiga toxin inh 63.0, CHX counter 17.4, Pf growth 96h 2.08µM (no result: Pf growth 48h)
O=S(=O)(Nc1nc2ccccc2nc1N1CCc2ccccc2C1)c1ccc(Br)cc1	Shiga toxin inh 33, CHX counter 44
COc1cccc(NC(=O)COC(=O)CCn2c(C)csc2=O)c1	none (no result: NS1 inh, Shiga toxin inh, CHX counter, Giardia FBPA inh)
O=C(NCC(=O)N(c1cccnc1)C(C(=O)NC1CCCC1)c1cccs1)c1cccs1 (centres undefined)	Pf growth 96h 11.7µM
CCC1(c2ccccc2)C(=O)N(C(=O)OC(C)(C)C)N1C(=O)OC(C)(C)C (centres undefined)	Pf growth 48h 13µM, Pf growth 96h inconclusive (no result: NS1 inh, Shiga toxin inh, CHX counter, Giardia FBPA inh)
CCN1C(=O)N[C@@H](c2ccccc2)[C@H](C(=O)OC)[C@H]1C	none (no result: NS1 inh, Shiga toxin inh, CHX counter, Pf growth 48h, Pf growth 96h)
COc1ccc(/C=C2\SC(=O)N(CC(=O)NN3CCN(C)CC3)C2=O)cc1OC	none
COc1ccc(/C=N/NC(=S)Nc2ccccc2)cc1COc1ccc(F)cc1	NS1 inh inconclusive, Pf growth 48h 10µM, Pf growth 96h inconclusive
COc1ccc(Cc2nc(-c3cccs3)no2)cc1OC	CHX counter 23.7 (no result: Pf growth 48h)
O=C(N/N=C/c1ccc(-c2ccc(Br)cc2)o1)c1ccc2c(c1)OCO2	Pf growth 96h inconclusive (no result: NS1 inh)
CCCCOc1ccc(C2=NNC(=O)CC2)cc1	Shiga toxin inh 40.3
O=S(=O)(c1ccc(F)cc1)N1CCN(c2ccc(-c3ccccc3)nn2)CC1	none (no result: NS1 inh)
O=C(NCCN1CCOCC1)C1CCCN(S(=O)(=O)c2ccc(F)cc2)C1 (centres undefined)	none (no result: Giardia FBPA inh)
O=C(Nc1nnc(SCC(=O)N2CCOCC2)s1)c1ccccc1	CHX counter 22
O=c1c(Cc2ccc(F)cc2)c(O)ccn1C1CC1	Pf growth 48h 5.2µM
CCOc1ccccc1NC(=O)C(OC(=O)c1ccc(CC)cc1)c1ccccc1 (centres undefined)	Pf growth 48h inconclusive, Pf growth 96h inconclusive
C#CCN1C(=O)S/C(=C\c2ccc(N3CCOCC3)cc2C)C1=O	Shiga toxin inh 69.8, CHX counter 24.2
Cc1ccc(N(C(=O)Cc2cccs2)C(C(=O)NC2CCCC2)c2ccncc2)cc1 (centres undefined)	Pf growth 48h inconclusive, Pf growth 96h 0.93µM
CC(C)[C@]1(Cl)CC[C@@H]2[C@]3(C)CCC[C@@](C)(C(=O)O)[C@H]3C[C@H](Cl)[C@@]2(Cl)[C@H]1Cl	none (no result: Shiga toxin inh, CHX counter, Giardia FBPA inh, Pf growth 48h, Pf growth 96h)
COc1ccc(NS(=O)(=O)c2cccc(C(=O)OCC(=O)NC3CC3)c2)cc1	none (no result: Giardia FBPA inh)
CCN1CCN(Cc2ccc(OCc3ccccc3)cc2)CC1	Shiga toxin inh active, CHX counter 50, Pf growth 96h inconclusive
CC1(C)CC(=O)C2=C(C1)NC1=C(C(=O)c3ccccc31)C2c1cccnc1 (centres undefined)	none
COc1ccc(CCN(C)C(=O)Cc2ccc(-c3ccccc3)cc2)cc1OC	CHX counter 21.5, Pf growth 48h inconclusive, Pf growth 96h inconclusive
NC(=O)COc1ccc(NC(=O)OCc2ccccc2)cc1	Shiga toxin inh 35.7, CHX counter 23.6 (no result: Pf growth 96h)
O=C(Oc1cccc(/C=N/NC(=O)c2ccccn2)c1)c1ccc([N+](=O)[O-])cc1	none (no result: Giardia FBPA inh)
O=C(NCCc1ccc(C(F)(F)F)cc1)C1COc2ccccc2O1 (centres undefined)	Shiga toxin inh 112, CHX counter 42
C/C(=N\NC(=O)c1ccc(COc2ccccc2)cc1)c1ccncc1	Pf growth 96h inconclusive (no result: NS1 inh)
COCCn1c(SCC(=O)NC2CCCC2)nnc1-c1ccco1	Pf growth 96h inconclusive
CCOc1ccc(OCc2cccc(C(=O)N3CCCCCC3)c2)cc1	Shiga toxin inh active, CHX counter 65 (no result: NS1 inh)
NC(Cc1ccc(Oc2cc(I)c(O)c(I)c2)c(I)c1)C(=O)O (centres undefined)	none (no result: NS1 inh, Shiga toxin inh, CHX counter, Giardia FBPA inh)
